From ChEMBL document CHEMBL1961873, “Compounds: GSK PKIS; Assays: Nanosyn kinase panel” (2012)

How the values were obtained:
[1] = molecular target: Sphingosine kinase 1 (Homo sapiens) (UniProt Q9NYA1); settings: at 1 µM;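 further: mean SPHK1 inhibition value reported from the GSK PKIS kinase panel screen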
[2] = molecular target: T1, Sphingosine kinase 2 (Homo sapiens) (UniProt Q9NRA0); settings: at 0.1 µM
T1 sequence (whole entry): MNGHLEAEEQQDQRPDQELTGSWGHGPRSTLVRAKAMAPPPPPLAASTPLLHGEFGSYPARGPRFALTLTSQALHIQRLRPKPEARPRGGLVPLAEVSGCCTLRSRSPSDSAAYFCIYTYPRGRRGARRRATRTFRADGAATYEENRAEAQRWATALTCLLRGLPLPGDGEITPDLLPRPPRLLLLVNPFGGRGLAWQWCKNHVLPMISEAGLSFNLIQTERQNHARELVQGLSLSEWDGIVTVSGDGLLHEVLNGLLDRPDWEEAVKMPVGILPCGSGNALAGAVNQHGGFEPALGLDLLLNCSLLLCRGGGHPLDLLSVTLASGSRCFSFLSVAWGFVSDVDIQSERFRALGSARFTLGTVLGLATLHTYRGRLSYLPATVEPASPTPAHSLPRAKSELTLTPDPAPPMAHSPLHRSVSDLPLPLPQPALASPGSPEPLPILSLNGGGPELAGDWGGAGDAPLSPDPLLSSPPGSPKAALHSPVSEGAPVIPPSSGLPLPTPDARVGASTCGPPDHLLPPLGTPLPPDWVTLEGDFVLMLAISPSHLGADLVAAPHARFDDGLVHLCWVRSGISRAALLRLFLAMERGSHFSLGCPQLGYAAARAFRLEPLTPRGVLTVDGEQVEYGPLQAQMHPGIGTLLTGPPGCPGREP

[3] = molecular target: T1, Sphingosine kinase 2 (Homo sapiens); settings: at 1 µM
[4] = molecular target: Casein kinase II subunit alpha (Homo sapiens) (UniProt P68400); settings: at 0.1 µM
[5] = molecular target: Casein kinase II subunit alpha (Homo sapiens) (UniProt P68400); settings: at 1 µM
[6] = molecular target: T2, Inhibitor of nuclear factor kappa-B kinase subunit alpha (Homo sapiens) (UniProt O15111); settings: at 0.1 µM
T2 sequence (whole entry): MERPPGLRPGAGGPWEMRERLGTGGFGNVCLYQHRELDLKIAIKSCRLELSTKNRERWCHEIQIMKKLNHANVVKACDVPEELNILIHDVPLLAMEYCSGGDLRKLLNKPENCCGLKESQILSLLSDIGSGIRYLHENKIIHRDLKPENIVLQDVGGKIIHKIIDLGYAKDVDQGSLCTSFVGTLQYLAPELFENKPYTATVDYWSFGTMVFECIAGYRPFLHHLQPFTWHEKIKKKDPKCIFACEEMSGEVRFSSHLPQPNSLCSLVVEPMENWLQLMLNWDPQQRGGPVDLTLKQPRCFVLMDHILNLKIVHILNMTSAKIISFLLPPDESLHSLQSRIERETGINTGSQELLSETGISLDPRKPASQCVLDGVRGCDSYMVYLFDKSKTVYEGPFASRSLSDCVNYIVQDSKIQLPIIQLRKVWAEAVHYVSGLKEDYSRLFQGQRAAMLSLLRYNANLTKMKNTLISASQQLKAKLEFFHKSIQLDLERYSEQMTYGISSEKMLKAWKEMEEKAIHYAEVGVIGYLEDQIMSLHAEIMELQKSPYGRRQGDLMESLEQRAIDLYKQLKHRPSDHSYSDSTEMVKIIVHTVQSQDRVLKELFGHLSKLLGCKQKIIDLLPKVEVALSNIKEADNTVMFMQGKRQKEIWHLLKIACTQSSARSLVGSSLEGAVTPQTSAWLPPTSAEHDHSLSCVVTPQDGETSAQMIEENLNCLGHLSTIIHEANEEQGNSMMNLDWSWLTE

[7] = molecular target: T2, Inhibitor of nuclear factor kappa-B kinase subunit alpha (Homo sapiens); settings: at 1 µM
[8] = molecular target: T3, Inhibitor of nuclear factor kappa-B kinase subunit beta (Homo sapiens) (UniProt O14920); settings: at 0.1 µM
T3 sequence (whole entry): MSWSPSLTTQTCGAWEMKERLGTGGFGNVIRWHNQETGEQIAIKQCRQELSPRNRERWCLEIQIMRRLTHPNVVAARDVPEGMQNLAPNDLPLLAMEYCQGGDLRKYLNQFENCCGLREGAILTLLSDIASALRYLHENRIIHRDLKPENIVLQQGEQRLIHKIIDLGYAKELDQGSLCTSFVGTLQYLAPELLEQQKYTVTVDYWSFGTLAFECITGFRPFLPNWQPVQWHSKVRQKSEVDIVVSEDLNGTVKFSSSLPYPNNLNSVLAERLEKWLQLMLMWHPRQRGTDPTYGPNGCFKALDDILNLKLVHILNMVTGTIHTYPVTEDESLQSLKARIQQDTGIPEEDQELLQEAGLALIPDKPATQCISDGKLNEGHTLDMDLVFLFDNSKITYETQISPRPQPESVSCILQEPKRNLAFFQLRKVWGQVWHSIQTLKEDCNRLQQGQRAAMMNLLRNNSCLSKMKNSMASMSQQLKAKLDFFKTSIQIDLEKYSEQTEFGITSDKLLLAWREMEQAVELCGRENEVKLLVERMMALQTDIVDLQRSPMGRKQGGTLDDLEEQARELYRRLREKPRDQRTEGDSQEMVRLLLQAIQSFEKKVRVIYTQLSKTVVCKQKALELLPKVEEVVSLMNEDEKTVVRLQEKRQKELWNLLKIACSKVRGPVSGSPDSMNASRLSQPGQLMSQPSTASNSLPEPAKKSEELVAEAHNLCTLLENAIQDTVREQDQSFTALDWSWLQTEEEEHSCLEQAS

[9] = molecular target: T3, Inhibitor of nuclear factor kappa-B kinase subunit beta (Homo sapiens); settings: at 1 µM
[10] = molecular target: T4, Inhibitor of nuclear factor kappa-B kinase subunit epsilon (Homo sapiens) (UniProt Q14164); settings: at 0.1 µM
T4 sequence (whole entry): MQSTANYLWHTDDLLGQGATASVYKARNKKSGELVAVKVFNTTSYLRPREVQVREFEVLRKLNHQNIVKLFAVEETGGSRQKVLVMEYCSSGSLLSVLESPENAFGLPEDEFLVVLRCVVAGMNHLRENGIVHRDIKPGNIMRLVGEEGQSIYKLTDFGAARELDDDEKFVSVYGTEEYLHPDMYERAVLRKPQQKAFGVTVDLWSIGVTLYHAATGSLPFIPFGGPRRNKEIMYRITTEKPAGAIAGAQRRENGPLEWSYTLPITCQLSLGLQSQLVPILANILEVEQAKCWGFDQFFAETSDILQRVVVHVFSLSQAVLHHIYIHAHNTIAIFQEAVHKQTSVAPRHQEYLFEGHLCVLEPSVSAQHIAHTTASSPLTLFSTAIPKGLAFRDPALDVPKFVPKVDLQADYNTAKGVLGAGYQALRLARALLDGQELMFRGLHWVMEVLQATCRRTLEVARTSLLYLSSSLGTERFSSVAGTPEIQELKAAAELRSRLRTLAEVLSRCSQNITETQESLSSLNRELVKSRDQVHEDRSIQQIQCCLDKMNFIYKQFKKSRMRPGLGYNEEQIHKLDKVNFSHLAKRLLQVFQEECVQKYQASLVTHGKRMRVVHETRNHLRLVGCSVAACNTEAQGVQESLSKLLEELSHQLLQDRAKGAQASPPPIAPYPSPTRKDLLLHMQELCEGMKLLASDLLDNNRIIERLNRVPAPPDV

[11] = molecular target: T4, Inhibitor of nuclear factor kappa-B kinase subunit epsilon (Homo sapiens); settings: at 1 µM
[12] = molecular target: T5, Serine/threonine-protein kinase Nek1 (Homo sapiens) (UniProt Q96PY6); settings: at 0.1 µM
T5 sequence (whole entry): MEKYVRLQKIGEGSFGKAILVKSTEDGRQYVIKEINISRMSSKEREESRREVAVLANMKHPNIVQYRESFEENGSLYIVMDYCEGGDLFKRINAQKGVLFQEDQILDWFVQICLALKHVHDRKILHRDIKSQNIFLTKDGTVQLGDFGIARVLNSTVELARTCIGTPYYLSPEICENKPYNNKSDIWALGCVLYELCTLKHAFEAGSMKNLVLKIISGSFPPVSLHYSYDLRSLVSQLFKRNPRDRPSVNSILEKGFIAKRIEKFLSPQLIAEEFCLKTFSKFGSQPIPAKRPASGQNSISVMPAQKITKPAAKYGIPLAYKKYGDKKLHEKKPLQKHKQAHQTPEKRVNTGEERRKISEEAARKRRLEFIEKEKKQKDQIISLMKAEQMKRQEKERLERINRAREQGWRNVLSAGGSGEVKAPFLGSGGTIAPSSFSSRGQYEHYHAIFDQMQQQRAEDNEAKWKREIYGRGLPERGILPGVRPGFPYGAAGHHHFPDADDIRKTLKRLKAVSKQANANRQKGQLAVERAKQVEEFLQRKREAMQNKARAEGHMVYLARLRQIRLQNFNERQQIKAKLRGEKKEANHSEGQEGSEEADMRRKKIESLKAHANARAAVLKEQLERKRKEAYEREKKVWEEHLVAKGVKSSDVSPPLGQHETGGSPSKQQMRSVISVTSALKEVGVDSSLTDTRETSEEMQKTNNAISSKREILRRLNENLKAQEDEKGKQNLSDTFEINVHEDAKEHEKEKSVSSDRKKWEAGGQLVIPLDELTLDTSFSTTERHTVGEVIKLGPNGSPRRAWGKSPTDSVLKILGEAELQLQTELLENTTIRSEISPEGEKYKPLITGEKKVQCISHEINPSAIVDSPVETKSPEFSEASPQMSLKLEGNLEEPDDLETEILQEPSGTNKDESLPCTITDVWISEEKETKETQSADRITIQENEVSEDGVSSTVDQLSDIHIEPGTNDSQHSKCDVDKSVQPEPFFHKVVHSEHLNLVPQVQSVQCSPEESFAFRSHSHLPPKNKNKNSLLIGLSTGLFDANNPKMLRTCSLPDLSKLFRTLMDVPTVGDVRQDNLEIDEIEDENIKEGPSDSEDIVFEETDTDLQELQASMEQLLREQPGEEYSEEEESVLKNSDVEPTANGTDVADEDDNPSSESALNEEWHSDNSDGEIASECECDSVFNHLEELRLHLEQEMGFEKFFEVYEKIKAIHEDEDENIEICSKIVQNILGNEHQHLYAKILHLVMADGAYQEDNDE

[13] = molecular target: T5, Serine/threonine-protein kinase Nek1 (Homo sapiens); settings: at 1 µM
[14] = molecular target: T6, Serine/threonine-protein kinase Nek2 (Homo sapiens) (UniProt P51955); settings: at 0.1 µM
T6 sequence (whole entry): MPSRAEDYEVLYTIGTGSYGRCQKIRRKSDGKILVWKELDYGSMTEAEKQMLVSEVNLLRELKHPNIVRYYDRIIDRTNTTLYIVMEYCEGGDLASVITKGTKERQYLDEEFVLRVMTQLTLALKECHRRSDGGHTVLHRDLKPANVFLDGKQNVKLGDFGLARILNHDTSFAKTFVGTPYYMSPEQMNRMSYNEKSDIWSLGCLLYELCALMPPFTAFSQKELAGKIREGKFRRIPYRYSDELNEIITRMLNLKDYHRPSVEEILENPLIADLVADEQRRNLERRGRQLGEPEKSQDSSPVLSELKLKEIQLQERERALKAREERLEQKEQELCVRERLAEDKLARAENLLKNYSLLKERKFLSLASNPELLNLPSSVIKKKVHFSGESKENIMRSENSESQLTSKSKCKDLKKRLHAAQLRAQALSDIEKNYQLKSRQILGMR

[15] = molecular target: T6, Serine/threonine-protein kinase Nek2 (Homo sapiens); settings: at 1 µM
[16] = molecular target: Serine/threonine-protein kinase Nek6 (Homo sapiens) (UniProt Q9HC98); settings: at 0.1 µM
[17] = molecular target: Serine/threonine-protein kinase Nek6 (Homo sapiens) (UniProt Q9HC98); settings: at 1 µM
[18] = molecular target: Serine/threonine-protein kinase Nek7 (Homo sapiens) (UniProt Q8TDX7); settings: at 0.1 µM
[19] = molecular target: Serine/threonine-protein kinase Nek7 (Homo sapiens) (UniProt Q8TDX7); settings: at 1 µM
[20] = molecular target: T7, Serine/threonine-protein kinase Nek9 (Homo sapiens) (UniProt Q8TD19); settings: at 0.1 µM;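 further: reported value is the mean percent inhibition of NEK9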
T7 sequence (whole entry): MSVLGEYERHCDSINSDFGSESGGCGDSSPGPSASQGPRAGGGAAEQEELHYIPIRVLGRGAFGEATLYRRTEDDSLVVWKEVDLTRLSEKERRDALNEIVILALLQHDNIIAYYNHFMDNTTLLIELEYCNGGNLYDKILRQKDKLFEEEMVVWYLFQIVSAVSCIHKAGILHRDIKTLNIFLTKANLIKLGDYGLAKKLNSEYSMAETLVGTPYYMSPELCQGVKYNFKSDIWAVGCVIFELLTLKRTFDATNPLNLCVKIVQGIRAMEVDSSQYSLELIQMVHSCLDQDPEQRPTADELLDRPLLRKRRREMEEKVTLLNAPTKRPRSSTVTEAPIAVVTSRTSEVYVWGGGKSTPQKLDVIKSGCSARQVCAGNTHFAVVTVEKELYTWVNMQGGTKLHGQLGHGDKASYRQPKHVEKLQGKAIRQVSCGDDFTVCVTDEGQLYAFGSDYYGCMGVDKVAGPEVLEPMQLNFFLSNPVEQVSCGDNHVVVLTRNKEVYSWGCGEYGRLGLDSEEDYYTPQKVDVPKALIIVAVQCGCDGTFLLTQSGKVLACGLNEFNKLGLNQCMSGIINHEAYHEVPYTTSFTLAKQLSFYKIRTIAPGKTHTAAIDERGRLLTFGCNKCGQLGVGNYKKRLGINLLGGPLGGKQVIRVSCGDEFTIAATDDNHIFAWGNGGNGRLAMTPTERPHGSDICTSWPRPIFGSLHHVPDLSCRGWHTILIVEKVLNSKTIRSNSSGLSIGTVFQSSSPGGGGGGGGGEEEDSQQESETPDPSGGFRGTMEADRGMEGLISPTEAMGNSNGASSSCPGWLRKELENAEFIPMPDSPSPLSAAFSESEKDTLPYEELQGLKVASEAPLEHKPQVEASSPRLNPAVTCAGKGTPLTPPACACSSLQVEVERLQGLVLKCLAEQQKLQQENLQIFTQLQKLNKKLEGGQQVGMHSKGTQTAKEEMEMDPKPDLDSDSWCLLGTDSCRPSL

Chain of Serine/threonine-protein kinase Nek7 (Homo sapiens) (Q8TDX7 whole entry, looked up): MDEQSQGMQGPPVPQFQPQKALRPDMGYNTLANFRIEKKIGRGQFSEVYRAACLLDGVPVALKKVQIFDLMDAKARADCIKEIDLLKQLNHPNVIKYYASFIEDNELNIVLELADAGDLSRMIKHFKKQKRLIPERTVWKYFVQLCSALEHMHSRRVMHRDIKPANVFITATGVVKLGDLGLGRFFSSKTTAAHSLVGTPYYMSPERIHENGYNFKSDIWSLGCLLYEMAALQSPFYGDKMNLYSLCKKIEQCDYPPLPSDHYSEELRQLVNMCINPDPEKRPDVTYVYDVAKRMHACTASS
Chain of Serine/threonine-protein kinase Nek6 (Homo sapiens) (Q9HC98 whole entry): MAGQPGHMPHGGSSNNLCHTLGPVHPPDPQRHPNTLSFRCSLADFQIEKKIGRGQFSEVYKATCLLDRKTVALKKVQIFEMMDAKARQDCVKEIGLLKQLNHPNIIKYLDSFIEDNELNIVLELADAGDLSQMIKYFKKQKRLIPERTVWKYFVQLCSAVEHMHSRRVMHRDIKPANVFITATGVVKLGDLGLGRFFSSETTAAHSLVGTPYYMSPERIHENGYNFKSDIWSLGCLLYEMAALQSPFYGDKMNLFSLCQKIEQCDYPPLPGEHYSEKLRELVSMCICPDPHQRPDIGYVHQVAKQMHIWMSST
Chain of Casein kinase II subunit alpha (Homo sapiens) (P68400 whole entry, looked up): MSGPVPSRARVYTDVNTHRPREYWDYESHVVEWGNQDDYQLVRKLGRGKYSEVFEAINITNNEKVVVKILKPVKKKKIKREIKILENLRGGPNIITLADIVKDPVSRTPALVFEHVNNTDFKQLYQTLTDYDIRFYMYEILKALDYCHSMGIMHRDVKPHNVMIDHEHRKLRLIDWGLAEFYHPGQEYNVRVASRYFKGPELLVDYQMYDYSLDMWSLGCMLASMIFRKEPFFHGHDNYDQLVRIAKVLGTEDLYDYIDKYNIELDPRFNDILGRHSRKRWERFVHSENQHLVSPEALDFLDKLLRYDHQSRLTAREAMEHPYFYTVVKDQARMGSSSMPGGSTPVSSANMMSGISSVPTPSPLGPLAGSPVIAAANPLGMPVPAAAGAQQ
Chain of Sphingosine kinase 1 (Homo sapiens) (Q9NYA1 whole entry): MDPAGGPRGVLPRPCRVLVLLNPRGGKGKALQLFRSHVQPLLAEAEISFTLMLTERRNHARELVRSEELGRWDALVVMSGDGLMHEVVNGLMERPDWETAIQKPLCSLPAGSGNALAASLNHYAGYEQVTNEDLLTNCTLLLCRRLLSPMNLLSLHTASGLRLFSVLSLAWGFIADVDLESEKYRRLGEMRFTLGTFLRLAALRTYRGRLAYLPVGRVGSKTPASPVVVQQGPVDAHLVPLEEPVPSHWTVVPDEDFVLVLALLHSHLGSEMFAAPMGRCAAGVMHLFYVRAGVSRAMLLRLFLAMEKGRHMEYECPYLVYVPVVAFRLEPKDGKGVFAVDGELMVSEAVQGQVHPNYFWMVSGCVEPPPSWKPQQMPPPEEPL

Compound	inhibition [1] [%]	inhibition [2] [%]	inhibition [3] [%]	inhibition [4] [%]	inhibition [5] [%]	inhibition [6] [%]	inhibition [7] [%]	inhibition [8] [%]	inhibition [9] [%]	inhibition [10] [%]	inhibition [11] [%]	inhibition [12] [%]	inhibition [13] [%]	inhibition [14] [%]	inhibition [15] [%]	inhibition [16] [%]	inhibition [17] [%]	inhibition [18] [%]	inhibition [19] [%]	inhibition [20] [%]
COc1cc2ncn(-c3cc(O[C@@H](C)c4ccccc4Cl)c(C(N)=O)s3)c2cc1OC	-1.61	-0.7	0	6.99	3.34	4.16	8.5	6.47	4.88	5.3	7.74	4.69	19.3	5.52	10.4	1.03	0.67	3.47	4.57	7.99
CCn1c(-c2nonc2N)nc2cnc(Oc3cccc(NC(=O)c4ccc(OCCN5CCOCC5)cc4)c3)cc21	-0.28	0.73	-0.35	2.94	5.71	11	10.1	5.72	2.67	7.92	27.5	1.53	3.94	3.27	2.29	2.55	4.96	6.06	3.89	7.58
